Records with an inconclusive call do not appear. Calls of active or inactive are those of the source. Calls come from the whole dose curve; as a rule, active = well fitted curve in the direction sought with a large enough effect; inconclusive = small, poorly fitted or top-dose-only effect, or another doubt; inactive = no such curve, though single readings can be large; an effect the other way counts as inactive or inconclusive.
Tests used:
CRL-7250 = normal cell line; assay: Cytotoxic Profiling of Annotated Libraries Using Quantitative High-Throughput Screening (AID 1296008); conditions: Five cell lines viability, CellTiter-Glo ATP luminescence, 48-72 h; max response: stronger effect = lower value; note: nearly all actives have a fitted effect of over 60% in size; for max response: % is set by controls: 0 for no effect and ±100 for the full control effect
Summary of the method: (§1)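 Cytotoxicity was measured as CellTiter-Glo ATP luminescence, read after 10 min at room temperature. Compound treatment of the cells lasted 48 or 72 hr at 37 degrees Celsius in a qHTS format.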

HEK293 = assay: as above; conditions: Five cell lines viability, CellTiter-Glo ATP luminescence, 48-72 h; max response: stronger effect = lower value
Summary of the method: as §1

HaCat [1] = assay: as above; conditions: Five cell lines viability, CellTiter-Glo ATP luminescence, 48-72 h; max response: stronger effect = lower value
Summary of the method: as §1

KB-3-1 = assay: as above; conditions: Five cell lines viability, CellTiter-Glo ATP luminescence, 48-72 h; max response: stronger effect = lower value
Summary of the method: as §1

NIH3T3 = assay: as above; conditions: Five cell lines viability, CellTiter-Glo ATP luminescence, 48-72 h; max response: stronger effect = lower value
Summary of the method: as §1

HACAT [2] = assay: qHTS assay to identify novel small-molecules to repurpose for Merkel cell carcinoma treatment (AID 1296009); conditions: MCC and control cell lines, CellTiter-Glo viability, 72 h; at 44.8 µM (top of the series) unless noted; note: nearly all actives have a fitted effect of over 60% in size
Summary of the method: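 72 hr, 37 degree celsius; NPC 8-pt / MIPE 11-pt dose response; compound pinned in DMSO; CellTiter-Glo, 10 min RT, luminescence; normalized to no-cell and DMSO controls.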

C33A = assay: Primary qHTS to identify gynecologic anti-cancer compounds using libraries of approved drugs and bioactive compounds (AID 1345084); conditions: Gynecologic cancer cell panel viability, ATPlite luminescence, 48 h; series mostly up to 57.5 µM; note: % is set by controls: 0 for no effect and ±100 for the full control effect; nearly all actives have a fitted effect of over 55% in size
Summary of the method: (§2)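 Cell viability after 48 h drug treatment, ATPlite luminescence readout; five doses.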

CAOV3 = assay: as above; conditions: Gynecologic cancer cell panel viability, ATPlite luminescence, 48 h; series mostly up to 57.5 µM
Summary of the method: as §2

CASKI = assay: as above; conditions: Gynecologic cancer cell panel viability, ATPlite luminescence, 48 h; series mostly up to 57.5 µM
Summary of the method: as §2

Es-2 = assay: as above; conditions: Gynecologic cancer cell panel viability, ATPlite luminescence, 48 h; series mostly up to 57.5 µM
Summary of the method: as §2

HeLa = assay: as above; conditions: Gynecologic cancer cell panel viability, ATPlite luminescence, 48 h; series mostly up to 57.5 µM
Summary of the method: as §2

Hek293T = assay: as above; conditions: Gynecologic cancer cell panel viability, ATPlite luminescence, 48 h, control line for the selectivity index; series mostly up to 57.5 µM
Summary of the method: as §2

JEG-3 = assay: as above; conditions: Gynecologic cancer cell panel viability, ATPlite luminescence, 48 h; series mostly up to 57.5 µM
Summary of the method: as §2

NC[C@H]1CCC[C@@H](CNC(=O)[C@@H](Cc2c[nH]c3ccccc23)NC(=O)N2CCC3(C=Cc4ccccc43)CC2)C1
inactive: max response (CRL-7250) 0.396% | max response (HEK293) -6.44% | outcome (HaCat [1]) | outcome (KB-3-1) | max response (NIH3T3) -1.79% | outcome (HACAT [2]) | Potency (C33A) | Potency (CAOV3) | outcome (CASKI) | Potency (Es-2) | Potency (HeLa) | Potency (Hek293T) | Potency (JEG-3)

CC(=O)O[C@@H]1C=C2[C@H](CC[C@@]3(C)[C@@]2(O)CC[C@H]2Cc4c([nH]c5ccccc45)[C@@]23C)O[C@@H]1C(C)(C)O
inactive: max response (CRL-7250) -3.54% | max response (HEK293) -5.86% | outcome (HaCat [1]) | max response (KB-3-1) 6.54% | max response (NIH3T3) 3.65% | outcome (HACAT [2]) inactive [at 17.4 µM] | Potency (C33A) | Potency (CAOV3) | outcome (CASKI) | Potency (Es-2) | Potency (HeLa) | Potency (Hek293T) | Potency (JEG-3)

O=C(NCCN1CCCC1)c1cc(-c2ccc(CN3CCOCC3)cc2)nc2ccc(F)cc12
inactive: max response (CRL-7250) 3.26% | max response (HEK293) 2.05% | outcome (HaCat [1]) | outcome (KB-3-1) | max response (NIH3T3) 1.71% | outcome (HACAT [2]) inactive [at 17.4 µM] | Potency (C33A) | Potency (CAOV3) | outcome (CASKI) | Potency (Es-2) | Potency (HeLa) | Potency (Hek293T) | Potency (JEG-3)

CC1CCC2(C)CCC3(C)C(=CCC4C5(C)CCC(O)C(C)(C(=O)O)C5CCC43C)C2C1C (stereo unspecified)
inactive: outcome (CRL-7250) | max response (HEK293) -6.34% | outcome (HaCat [1]) | max response (KB-3-1) 8.86% | max response (NIH3T3) 4.66% | outcome (HACAT [2]) inactive [at 17.4 µM] | Potency (C33A) | Potency (CAOV3) | outcome (CASKI) | Potency (Es-2) | Potency (HeLa) | Potency (Hek293T) | Potency (JEG-3)

CC1(C)CC2C3=CCC4[C@@]5(C)CC[C@H](OC6OCC(O)C(OC7OC(CO)C(O)C(O)C7O)C6O)C(C)(C)C5CC[C@@]4(C)[C@]3(C)C[C@H](O)[C@@]2(CO)[C@H](OC(=O)c2ccccc2)C1 (stereo partly specified)
inactive: max response (CRL-7250) -5.7% | max response (HEK293) -22% | outcome (HaCat [1]) | max response (KB-3-1) -6.42% | max response (NIH3T3) -2.6% | outcome (HACAT [2]) inactive [at 9.27 µM] | activity change, negative = cytotoxicity (C33A) -0.821% [at 11.6 µM] | activity change, negative = cytotoxicity (CAOV3) -7.46% [at 11.6 µM] | activity change, negative = cytotoxicity (CASKI) -3.21% [at 11.6 µM] | activity change, negative = cytotoxicity (Es-2) -3.08% [at 11.6 µM] | activity change, negative = cytotoxicity (HeLa) 2.29% [at 11.6 µM] | activity change, negative = cytotoxicity (Hek293T) 17.5% [at 11.6 µM] | activity change, negative = cytotoxicity (JEG-3) 8.97% [at 11.6 µM]

CC(C)(O)C(O)C(=O)OCc1ccc(O[C@@H]2O[C@H](CO)[C@@H](O)[C@H](O)[C@H]2O)cc1 (stereo partly specified)
inactive: max response (CRL-7250) -9.18% | max response (HEK293) 2.94% | outcome (HaCat [1]) | outcome (KB-3-1) | max response (NIH3T3) -2.16% | outcome (HACAT [2]) inactive [at 17.4 µM] | Potency (C33A) | Potency (CAOV3) | outcome (CASKI) | Potency (Es-2) | Potency (HeLa) | Potency (Hek293T) | Potency (JEG-3)

CC(CC(C)O[C@@H]1O[C@H](CO)[C@@H](O)[C@H](O)[C@H]1O)OC(=O)/C=C/c1ccc(O)cc1 (stereo partly specified)
inactive: max response (CRL-7250) 2.71% | max response (HEK293) -1.24% | outcome (HaCat [1]) | outcome (KB-3-1) | max response (NIH3T3) 3.43% | outcome (HACAT [2]) inactive [at 17.4 µM] | Potency (C33A) | Potency (CAOV3) | outcome (CASKI) | Potency (Es-2) | Potency (HeLa) | Potency (Hek293T) | Potency (JEG-3)

CC(C)(O)[C@@H]1CC[C@]2(CO)[C@@H](O)CC[C@](C)(O)[C@H]2[C@@H]1O[C@@H]1O[C@H](CO)[C@@H](O)[C@H](O)[C@H]1O
inactive: max response (CRL-7250) 1.76% | max response (HEK293) 1.77% | outcome (HaCat [1]) | max response (KB-3-1) 8.79% | max response (NIH3T3) 0.484% | outcome (HACAT [2]) inactive [at 17.4 µM] | Potency (C33A) | Potency (CAOV3) | outcome (CASKI) | Potency (Es-2) | Potency (HeLa) | Potency (Hek293T) | Potency (JEG-3)

COc1ccc(CC(NC(C)=O)C(=O)O)cc1 (stereo unspecified)
inactive: max response (CRL-7250) 0.775% | max response (HEK293) -3.66% | outcome (HaCat [1]) | max response (KB-3-1) 6.09% | max response (NIH3T3) 1.53% | outcome (HACAT [2]) | Potency (C33A) | Potency (CAOV3) | outcome (CASKI) | Potency (Es-2) | Potency (HeLa) | Potency (Hek293T) | Potency (JEG-3)

C=CCc1cc(OC)c(OC(C)C(O)c2ccc(O)c(OC)c2)c(OC)c1 (stereo unspecified)
inactive: max response (CRL-7250) -6.23% | max response (HEK293) 0.874% | outcome (HaCat [1]) | max response (KB-3-1) -7.75% | max response (NIH3T3) -6.43% | outcome (HACAT [2]) | Potency (C33A) | Potency (CAOV3) | outcome (CASKI) | Potency (Es-2) | Potency (HeLa) | Potency (Hek293T) | Potency (JEG-3)

O=C(NCC(=O)N1CCCC1)Nc1ccc2ccccc2c1
inactive: max response (CRL-7250) 3.04% | max response (HEK293) 2.51% | outcome (HaCat [1]) | outcome (KB-3-1) | max response (NIH3T3) -1.06% | outcome (HACAT [2]) | Potency (C33A) | Potency (CAOV3) | outcome (CASKI) | Potency (Es-2) | Potency (HeLa) | Potency (Hek293T) | Potency (JEG-3)

CC(=O)O[C@H]1C[C@@]2(C)[C@@H](CC[C@H]3[C@@]4(C)C=CC(=O)[C@@H](C)[C@@H]4[C@H](OC(C)=O)C(=O)[C@@]32C)/C1=C(\CCC=C(C)C)C(=O)O
inactive: max response (CRL-7250) 4.49% | max response (HEK293) -0.998% | outcome (HaCat [1]) | max response (KB-3-1) 5.79% | max response (NIH3T3) -2.17% | outcome (HACAT [2]) inactive [at 17.4 µM] | Potency (C33A) | Potency (CAOV3) | outcome (CASKI) | Potency (Es-2) | Potency (HeLa) | Potency (Hek293T) | Potency (JEG-3)

Source: PubChem BioAssay (NCATS)
